AID inhibitor: activation induced cytidine deaminase inhibition; AID deamination FRET fluorescence, UDG-coupled, 4 h; Potency, µM (titrated, usually from 115 µM), most hits filed as inhibitors; actives 0.32% (n = 91,000); AID 1347428; also: nearly all actives have a fitted effect of over 25% in size
Target sequence (Q9GZX7 whole entry, looked up): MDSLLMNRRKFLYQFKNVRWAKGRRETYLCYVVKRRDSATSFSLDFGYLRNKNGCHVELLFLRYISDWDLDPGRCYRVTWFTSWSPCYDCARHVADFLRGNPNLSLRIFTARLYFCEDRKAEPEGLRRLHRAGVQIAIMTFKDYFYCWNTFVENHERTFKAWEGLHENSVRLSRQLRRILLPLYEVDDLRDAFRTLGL
UDG counterscr: UDG inhibition counter-screen. FRET deamination/UDG coupled assay, UDG read, 4 h. Potency, µM (top dose mostly 115 µM), without a hit: at the top dose activity change, negative = inhibition, most hits filed as inhibitors. actives 0.14% (n = 91,000). AID 1347430; also: nearly all actives have a fitted effect of over 65% in size
* = called active by the depositor; i = inactive; ? = inconclusive; [ ] = another dose, or the depositor's remark. A selection: hits, their analogues and other compounds. The true share with any hit is near 0.47%. Calls follow the shape of the dose curve; as a rule, active = well fitted curve in the direction sought with a large enough effect; inconclusive = small, poorly fitted or top-dose-only effect, or another doubt; inactive = no such curve, though single readings can be large; an effect the other way counts as inactive or inconclusive. % is scaled to controls: 0 for no effect and ±100 for the full control effect; potency is read from the fitted curve at half-maximal effect.

SMILES	AID inhibitor	UDG counterscr
COc1ccccc1S(=O)(=O)Cc1ccc(C(=O)N2CCN(c3cc(Cl)ccc3C)CC2)o1	?	89µM*
CCOc1ccccc1NC(=O)C(C)Sc1nc(-c2ccccc2)c(C#N)c(=O)[nH]1 (stereo not given)	35µM*	7%
Cc1ccc(CN2CCC(CNc3ncnc4onc(-c5ccc(Cl)cc5)c34)CC2)cc1	i	2%
Cc1ccc(NC(=O)CCN2CCN(CCO)CC2)cc1C	i	34%
COc1ccc(-n2cc(-c3ccccc3)c3c(NC4CCCC4)ncnc32)cc1	35µM*	-8%[57.5 µM]
O=C(O)c1cc(-n2c(/C=C\c3ccc(F)cc3)nc3ccccc3c2=O)ccc1Cl	?	89µM*
CCOc1ccc(OCC)c(NC(=O)c2cc(CN3CCOCC3)on2)c1	i	-2%
CCOC(=O)c1c(-c2ccc(OC)cc2)oc2ccc(OCc3ccc(F)cc3F)cc12	i	-5%[57.5 µM]
Cc1ccc(CSC2=Nc3ccccc3C3=NC(CC(=O)NC4CCCCC4)C(=O)N23)c(C)c1 (stereo not given)	i	10%
CCCCSc1nc2c(c(=O)n(C)c(=O)n2C)n1Cc1ccc(Br)cc1	i	6%
Cc1c(-c2cccc(Cl)c2)nc2ccccc2c1C(=O)NC1CCCCCCCCCCC1	i	-6%
Clc1ccc(-c2noc3ncnc(NCCc4ccccc4)c23)cc1	25µM*	-10%
CCC(C)c1ccc(OCC(=O)Nc2cccc(-c3nc4ncccc4o3)c2)cc1 (stereo not given)	32µM*	-17%
Cc1cccc(NC(=O)CCN2CCN(Cc3cccc4ccccc34)CC2)c1	?	79µM*
CC(C)(C)c1ccc(-c2nc(SCCOc3ccc(Cl)cc3)n3[nH]c(=O)cc3n2)cc1	?	-5%
COc1ccc(OCc2nc3ccccc3n2Cc2ccc(C(C)(C)C)cc2)cc1	?	-25%
C=Cc1ccc(Cn2c(=O)n(-c3cccc(Cl)c3)c(=O)c3c4c(sc32)CN(C(C)=O)CC4)cc1	?	79µM*
Cc1ccc(C)c(N2CCN(CCCNC(=O)c3ccc4nc(N5CCC(C)CC5)sc4c3)CC2)c1	32µM*	?
CC(C)COc1ccc(C2=NC(c3ccncc3)=Nc3ccc(F)cc3N2)cc1	i	-15%
CCOc1ccc(Nc2nnc(-n3nc(C)cc3C)c3ccccc23)cc1	i	79µM*
C=CCc1ccccc1OCCSc1nc(-c2ccc(C(C)(C)C)cc2)nc2cc(=O)[nH]n12	?	-23%
CCN(C(=O)CSc1nc2ccccc2o1)c1ccccc1	i	10%
Cc1ccc2nc(CN3CCN(S(=O)(=O)c4ccccc4)CC3)oc2c1	i	12%
CC1Cc2ccccc2N1S(=O)(=O)c1nnc(NC(=O)c2ccccc2Br)s1 (stereo not given)	45µM*	7%
Cc1ccc(-c2noc(CN(C(=O)COc3cc(C)cc(C)c3C)C(C)C)n2)cc1	79µM*	-19%
SMILES	AID inhibitor	UDG counterscr
CCOCCCNC(=O)Cn1ccc2cc(S(=O)(=O)N3CCCCC3)ccc21	i	29%
CC(C)CC(=O)NC(NC(=O)CC(C)C)c1ccccc1F	i	-8%
Cc1c(C#N)c(N)nc2c3c(sc12)NC(=O)CC3c1ccccc1Cl (stereo not given)	i	14%
COc1ccc(OC)c(C2C(C(=O)Nc3ccc(C)cc3C)=C(C)Nc3c(C(=O)Nc4ccc(F)cc4)cnn32)c1 (stereo not given)	?	-9%
COc1ccc(S(=O)(=O)NCCS(=O)(=O)N2CCN(c3ccccc3)CC2)cc1C	i	-4%
Cc1ccc(Nc2c(-c3c[nH]c4ccccc34)nc3cc(C)ccn23)cc1	?	79µM*
CCCNC(=O)c1cnc2sc(N3CCCCC3)nn2c1=O	i	16%
COC(=O)c1ccc(NC(=O)CN(Cc2ccccc2)S(=O)(=O)c2ccc(C)cc2)cc1	i	22%
Cc1ccccc1-c1nc(CN2CCCC(C(=O)NCc3ccc(Cl)cc3)C2)c(C)o1 (stereo not given)	i	?
CCC1CCC(=C(C#N)C(=O)Nc2ccc(C)cc2)CC1 (stereo not given)	i	-2%
CCOC(=O)c1c(N)n(-c2cc(C)cc(C)c2)c2nc3ccccc3nc12	i	-25%
C(=Nc1ccccc1)c1ccccc1OCc1ccccc1	i	-6%
CCn1cc2nc(SCc3ccc(C)cc3)n(CCc3ccccc3)c(=O)c2n1	?	-23%
Cc1cc(CS(=O)(=O)CC(=O)NC2CCCCCC2)no1	i	-7%
CCc1cccc(C)c1NC(=O)CN1CCCN(Cc2ccc(C)cc2)S1(=O)=O	i	-2%
CCC1=Nc2cc(C(=O)N3CCC(C)CC3)ccc2Sc2ccc(C)cc21	32µM*	-13%
CCOC(=O)c1ccc(CN(Cc2ccc(Cl)cc2Cl)S(=O)(=O)c2ccc(F)c(C)c2)cc1	i	-14%
Fc1ccc(Nc2nc(SCc3ccccc3F)nc3ccccc23)cc1	?	-2%[57.5 µM]
O=C(CC1N=C2c3ccccc3N=C(SCc3ccccc3Cl)N2C1=O)NCCc1ccccc1 (stereo not given)	?	5%
COCCNC(=O)CCSc1nc(-c2ccc3c(c2)OCO3)cc(C(F)(F)F)n1	i	7%
CCCCOc1ccc(C(=O)NCCc2csc(-c3cccc(F)c3)n2)cc1	i	5%
COc1ccc(Nc2nc(Nc3ccc(F)cc3)nc3nccnc23)cc1	25µM*	0%
Cc1cccc(OCC(=O)Nc2cc(-c3nn(C)c(=O)c4ccccc34)ccc2N2CCOCC2)c1	?	89µM*
COc1ccc(N(C)C(=O)c2cc3c(s2)-c2ccccc2OC3)cc1	45µM*	-9%
COc1ccc2nc(C)cc(SCC(NC(C)=O)C(=O)O)c2c1 (stereo not given)	i	-10%
SMILES	AID inhibitor	UDG counterscr
CC(C)(C)c1ccc(-c2nc(SCCCOc3ccccc3)n3[nH]c(=O)cc3n2)cc1	79µM*	-16%
COc1ccc(-n2c(=O)c3c4c(sc3n(Cc3ccccc3C)c2=O)CCCC4)c(OC)c1	?	-19%
Oc1ccc(N=Cc2ccc3ccccc3c2)cc1	14µM*	?
COc1cccc(C2CC(=O)Nc3nc(N)sc32)c1OCC(C)C (stereo not given)	40µM*	-13%
CCOc1ccc(NC(=O)CSc2nc(-c3ccc(OC)cc3)nc3c2Cc2c(CO)cnc(C)c2O3)cc1	i	2%
CC1CCN(S(=O)(=O)c2ccc(NC(=O)C3CC(=O)N(CCc4ccc(F)cc4)C3)cc2)CC1 (stereo not given)	i	89µM*
CCn1cc(C(=O)N2CCN(c3cc(Cl)ccc3C)CC2)c2cc(OC)c(OC)cc2c1=O	i	-9%
Cc1ccc(C)c(N2CCN(C(=O)c3cn(CC(C)C)c(=O)c4c3c3ccccc3n4C)CC2)c1	28µM*	?
O=C(O)c1ccc(-n2c(/C=C\c3ccc(O)cc3)nc3ccccc3c2=O)cc1	i	-7%
CCOc1ccc(C2c3c(-c4ccccc4O)n[nH]c3C(=O)N2Cc2cccnc2)cc1OC (stereo not given)	i	-9%
Cc1cccc(OCCCSc2nc(-c3ccc(C(C)(C)C)cc3)nc3cc(=O)[nH]n23)c1C	?	-21%
Cc1ccc(C)c(C(=O)CSc2cccc3cccnc23)c1	35µM*	-9%
Nc1ccccc1C(=O)NCCc1ccccc1	i	-1%

Bioassay records deposited in PubChem BioAssay by National Center for Advancing Translational Sciences (NCATS).
